The record followed here is PubChem BioAssay (NCI).

Assay [1] can be described thus: NCI Yeast Anticancer Drug Screen. Data for the rad50 strain (AID 155).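 Also: 0% = growth of vehicle-only cultures of the same strain.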 As to conditions: S. cerevisiae rad50 strain growth inhibition, active compounds read high. The gist of the method:
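DNA repair mutant yeast, compound exposure, growth read-out; inhibition is taken relative to vehicle.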

A short description of assay [2]: NCI Yeast Anticancer Drug Screen. Data for the mec2-1 strain (AID 157). As to conditions: S. cerevisiae mec2-1 strain, active compounds read high. The gist of the method: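 Mutant yeast (mec2-1) grown with compound; growth inhibition relative to vehicle control reported.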
Assay [3] is described as follows: NCI Yeast Anticancer Drug Screen. Data for the sgs1 mgt1 strain (AID 161).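 Also: 0% = growth of cultures given vehicle only.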 As to conditions: S. cerevisiae sgs1 mgt1 strain, active compounds read high. The gist of the method:
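Percent growth inhibition was derived by comparing compound-exposed mutant yeast with vehicle-exposed cultures. The strain carries alterations in DNA damage repair.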

The nature of assay [4]: NCI Yeast Anticancer Drug Screen. Data for the cln2 rad14 strain (AID 165).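 Also: 0% = growth equal to vehicle treated cultures.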 Conditions: S. cerevisiae cln2 rad14 strain, active compounds read high. The gist of the method: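 Readout is yeast growth inhibition versus vehicle-treated controls, using a strain with cln2 and rad14 alterations exposed to compound.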
Assay [5] is described as follows: NCI Yeast Anticancer Drug Screen. Data for the bub3 strain (AID 167). Conditions: S. cerevisiae bub3 mutant strain, active compounds read high. The gist of the method: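 In this screen, a yeast mutant lacking normal mitotic checkpoint function is challenged with compound. Relative growth versus vehicle gives the inhibition value.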
Assay [6] in a line: NCI Yeast Anticancer Drug Screen. Data for the mlh1 rad18 strain (AID 175). Conditions: S. cerevisiae mlh1 rad18 strain growth inhibition, active compounds read high. The gist of the method:
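Genetically defined yeast (DNA repair-deficient) exposed to compounds; growth inhibition determined relative to vehicle.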

[7] abbreviates: at 5.0 µM (retest, dose inferred, filed as 0.5).
[8] abbreviates: at 50.0 µM (retest, dose inferred, filed as 5.0).

Each structure is given as a SMILES string. The panel holds about 79,000 compounds, 15% with a hit somewhere; the sample as a whole holds those more often. Values without a mark were called inactive. The source made the active and inactive calls. Rule as the data show it: active = growth inhibition above about 70%; inactive = the rest.

On to `O=C1/C(=C/c2cccc(F)c2)CCCc2ccccc21`, for which the growth inhibition in assay [1] (setting [7]) is 3%; in assay [1] (setting [8]) it was 50%; in assay [1] (at 50.0 µM), 70% (active); in assay [2] (setting [7]), 4%; in assay [2] (setting [8]) it was 36%; in assay [2] (at 50.0 µM), 37.2%. Besides, the growth inhibition in assay [3] (setting [7]) is 13%; in assay [3] (setting [8]), 67%; in assay [3] (at 50.0 µM) it was 82.5% (active); in assay [4] (setting [7]) it was -14%; in assay [4] (setting [8]), 14%; in assay [4] (at 50.0 µM), 12.3%. The growth inhibition is 14% in assay [5] (setting [7]); 81% (active) in assay [5] (setting [8]); 75.5% (active) in assay [5] (at 50.0 µM); 2% in assay [6] (setting [7]); 75% (active) in assay [6] (setting [8]); 72.7% (active) in assay [6] (at 50.0 µM).
For the compound `COc1cc(/C=C/C(=O)c2ccc3ccccc3c2)cc(OC)c1OC`, the growth inhibition was 38% in assay [1] (setting [7]); 40% in assay [1] (setting [8]); 7.75% in assay [1] (at 50.0 µM); 49% in assay [2] (setting [7]); 44% in assay [2] (setting [8]); 11.3% in assay [2] (at 50.0 µM). Also, the growth inhibition was 1% in assay [3] (setting [7]); 45% in assay [3] (setting [8]); 34.4% in assay [3] (at 50.0 µM); 22% in assay [4] (setting [7]); 14% in assay [4] (setting [8]); -5.35% in assay [4] (at 50.0 µM). The growth inhibition was 22% in assay [5] (setting [7]); 27% in assay [5] (setting [8]); 41.9% in assay [5] (at 50.0 µM); 37% in assay [6] (setting [7]); 44% in assay [6] (setting [8]); 22.6% in assay [6] (at 50.0 µM).
With `Cc1ccc(S(=O)(=O)NC(CCC(=O)Nc2ccccc2)C(=O)O)cc1` (stereo not given), the growth inhibition in assay [1] (setting [7]) was -4%; in assay [1] (setting [8]), 0%; in assay [1] (at 50.0 µM), 12.8%; in assay [2] (setting [7]), -4%; in assay [2] (setting [8]), -4%; in assay [2] (at 50.0 µM) it was 18.9%. For the same compound, the growth inhibition in assay [3] (setting [7]) is -6%; in assay [3] (setting [8]), -20%; in assay [3] (at 50.0 µM), 21.2%; in assay [4] (setting [7]), -5%; in assay [4] (setting [8]), -15%; in assay [4] (at 50.0 µM) it was 22%. For the same compound, the growth inhibition is -3% in assay [5] (setting [7]); 2% in assay [5] (setting [8]); 96.2% (active) in assay [5] (at 50.0 µM); 0% in assay [6] (setting [7]); -2% in assay [6] (setting [8]); 40.5% in assay [6] (at 50.0 µM).
As to `O=C(O)CC1c2ccccc2-c2ccccc21`, the growth inhibition in assay [1] (setting [7]) was -5%; in assay [1] (setting [8]), 36%; in assay [1] (at 50.0 µM), 87.7% (active); in assay [2] (setting [7]) it was -24%; in assay [2] (setting [8]), 24%; in assay [2] (at 50.0 µM), 64.5%. Besides, the growth inhibition is -4% in assay [3] (setting [7]); 31% in assay [3] (setting [8]); 78.7% (active) in assay [3] (at 50.0 µM); -3% in assay [4] (setting [7]); 54% in assay [4] (setting [8]); 43.9% in assay [4] (at 50.0 µM). Besides, the growth inhibition in assay [5] (setting [7]) was -6%; in assay [5] (setting [8]), 82% (active); in assay [5] (at 50.0 µM), 82.8% (active); in assay [6] (setting [7]) it was -7%; in assay [6] (setting [8]), 67%; in assay [6] (at 50.0 µM), 79.3% (active).
For `Cc1cc(Cc2ccccc2Cl)ccc1O`, the growth inhibition was -3% in assay [1] (setting [7]); 99% (active) in assay [1] (setting [8]); 99.2% (active) in assay [1] (at 50.0 µM); -9% in assay [2] (setting [7]); 100% (active) in assay [2] (setting [8]); 99.6% (active) in assay [2] (at 50.0 µM). Besides, the growth inhibition is -3% in assay [3] (setting [7]); 99% (active) in assay [3] (setting [8]); 99.5% (active) in assay [3] (at 50.0 µM); -17% in assay [4] (setting [7]); 99% (active) in assay [4] (setting [8]); 99% (active) in assay [4] (at 50.0 µM). Besides, the growth inhibition in assay [5] (setting [7]) is -6%; in assay [5] (setting [8]) it was 98% (active); in assay [5] (at 50.0 µM), 99.4% (active); in assay [6] (setting [7]), -4%; in assay [6] (setting [8]), 100% (active); in assay [6] (at 50.0 µM), 95.5% (active).
Consider `C[N+](C)(C)CCCCCCCCCCC(=O)N/N=C/c1ccc([N+](=O)[O-])o1`, for which the growth inhibition in assay [1] (setting [7]) is 6%; in assay [1] (setting [8]), 8%; in assay [1] (at 50.0 µM), 9.85%; in assay [2] (setting [7]) it was 2%; in assay [2] (setting [8]), 7%; in assay [2] (at 50.0 µM), 4.35%. The growth inhibition in assay [3] (setting [7]) is 6%; in assay [3] (setting [8]) it was 18%; in assay [3] (at 50.0 µM) it was 48.9%; in assay [4] (setting [7]), 2%; in assay [4] (setting [8]), 2%; in assay [4] (at 50.0 µM), 32.3%. In addition, the growth inhibition in assay [5] (setting [7]) is 0%; in assay [5] (setting [8]), -3%; in assay [5] (at 50.0 µM), -3.85%; in assay [6] (setting [7]), 9%; in assay [6] (setting [8]) it was 15%; in assay [6] (at 50.0 µM), 64.6%.
Consider `CC(CCl)OC(=O)Nc1cccc(C(F)(F)F)c1` (stereo not given), for which the growth inhibition was 55% in assay [1] (setting [7]); 82% (active) in assay [1] (setting [8]); 73.1% (active) in assay [1] (at 50.0 µM); 40% in assay [2] (setting [7]); 50% in assay [2] (setting [8]); 31.5% in assay [2] (at 50.0 µM). The growth inhibition is 42% in assay [3] (setting [7]); 70% (active) in assay [3] (setting [8]); 83% (active) in assay [3] (at 50.0 µM); 41% in assay [4] (setting [7]); 51% in assay [4] (setting [8]); 62% in assay [4] (at 50.0 µM). The growth inhibition is 37% in assay [5] (setting [7]); 77% (active) in assay [5] (setting [8]); 74.8% (active) in assay [5] (at 50.0 µM); 55% in assay [6] (setting [7]); 87% (active) in assay [6] (setting [8]); 73% (active) in assay [6] (at 50.0 µM).
Consider `COc1ccc2c(c1)CCc1c(CO)c(COC(=O)NC(C)C)n(C)c1-2`, for which the growth inhibition in assay [1] (setting [7]) is 87% (active); in assay [1] (setting [8]) it was 90% (active); in assay [1] (at 50.0 µM) it was 95.8% (active); in assay [2] (setting [7]) it was 98% (active); in assay [2] (setting [8]), 91% (active); in assay [2] (at 50.0 µM), 97.7% (active). For the same compound, the growth inhibition in assay [3] (setting [7]) was 96% (active); in assay [3] (setting [8]) it was 92% (active); in assay [3] (at 50.0 µM), 96.5% (active); in assay [4] (setting [7]), 3%; in assay [4] (setting [8]), 85% (active); in assay [4] (at 50.0 µM) it was 93.5% (active). The growth inhibition in assay [5] (setting [7]) is 5%; in assay [5] (setting [8]), 40%; in assay [5] (at 50.0 µM), 79.3% (active); in assay [6] (setting [7]), 59%; in assay [6] (setting [8]), 93% (active); in assay [6] (at 50.0 µM), 88.8% (active).
For the compound `Cc1cc2c(cc1S(=O)(=O)O)C1C(C3C2C2(Cl)C(Cl)=C(Cl)C3(Cl)C2(Cl)Cl)C2(Cl)C(Cl)=C(Cl)C1(Cl)C2(Cl)Cl` (stereo not given), the growth inhibition in assay [1] (setting [7]) is 1%; in assay [1] (setting [8]), 69%; in assay [1] (at 50.0 µM) it was 82.4% (active); in assay [2] (setting [7]), -14%; in assay [2] (setting [8]), 72% (active); in assay [2] (at 50.0 µM) it was 74.4% (active). In addition, the growth inhibition in assay [3] (setting [7]) was 27%; in assay [3] (setting [8]), 87% (active); in assay [3] (at 50.0 µM) it was 86.8% (active); in assay [4] (setting [7]), 33%; in assay [4] (setting [8]), 84% (active); in assay [4] (at 50.0 µM), 60.7%. Further, the growth inhibition was -15% in assay [5] (setting [7]); 82% (active) in assay [5] (setting [8]); 70.8% (active) in assay [5] (at 50.0 µM); -20% in assay [6] (setting [7]); 87% (active) in assay [6] (setting [8]); 79.2% (active) in assay [6] (at 50.0 µM).
As to `Cc1ccc([P+](CCN2C(=O)c3ccccc3C2=O)(c2ccc(C)cc2)c2ccc(C)cc2)cc1`, the growth inhibition in assay [1] (setting [7]) is 77% (active); in assay [1] (setting [8]), 98% (active); in assay [1] (at 50.0 µM) it was 89.8% (active); in assay [2] (setting [7]), 72% (active); in assay [2] (setting [8]), 99% (active); in assay [2] (at 50.0 µM) it was 90.3% (active). Besides, the growth inhibition in assay [3] (setting [7]) is 89% (active); in assay [3] (setting [8]) it was 99% (active); in assay [3] (at 50.0 µM) it was 90.5% (active); in assay [4] (setting [7]), 71% (active); in assay [4] (setting [8]) it was 99% (active); in assay [4] (at 50.0 µM), 87.9% (active). Moreover, the growth inhibition was 86% (active) in assay [5] (setting [7]); 99% (active) in assay [5] (setting [8]); 90.5% (active) in assay [5] (at 50.0 µM); 64% in assay [6] (setting [7]); 98% (active) in assay [6] (setting [8]); 87.7% (active) in assay [6] (at 50.0 µM).
